Bioassay records (PubChem BioAssay)
HCV inh – blocks hepatitis C virus; Huh7.5.1 HCVcc-Cre infection, luciferase reporter, 44 h; Potency, µM (doses to about 41.8 µM), without a hit: at the top dose activity change, negative = inhibition, most hits filed as inhibitors; 3.4% of 340,000 active; AID 651820; note: potency is the fitted concentration of half-maximal effect
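Infectious HCV cell culture screen: compound-treated cells (1,000/well, pre-plated 4 h) are infected with HCVcc-Cre at roughly 0.5 moi and grown 44 h. Infection is quantified by luciferase signal after 15 min substrate incubation at room temperature.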
HCMV inh – human cytomegalovirus inhibition. activity change, negative = inhibition, % at 57.5 µM. AID 1259415. HFF cells, HCMV-luciferase reporter, 72 h; hits give low values. 4.5% of 410,000 active; in the data active = activity change below about -60%; inconclusive = no clear call, values can overlap the other calls; inactive = above about -39%
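Cell-based, HFFs, 1000 cells/well, 16 h 37C; cpds in DMSO + HCMV-luc, MOI 1 PFU/cell; 72 h 37C; OneGlo luminescence after 5 min RT; norm. to buffer vs Salinomycin 10uM.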
Pf growth 48h – P. falciparum growth inhibition at 48 hours (one generation) | P. falciparum luciferase growth in erythrocytes, 48 h | Potency, µM (top dose mostly 28.7 µM), for the others: at the highest dose activity change, negative = inhibition, most hits filed as inhibitors | 5.9% of 310,000 active; note: potency is the fitted concentration of half-maximal effect
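Read-out is firefly luciferase luminescence from an integrated reporter in P. falciparum, so falling signal marks reduced parasite growth. Infected erythrocytes were at 2% hematocrit and 0.1% parasitemia (final) in Albumax-supplemented RPMI 1640.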
Pf growth 96h – P. falciparum growth inhibition at 96 hour, primary screen for plastid delayed-death inhibitors; P. falciparum luciferase reporter growth, 96 h; 6.9% of 320,000 active; Potency, µM (doses to about 28.7 µM), inactives show at the highest dose activity change, negative = inhibition, actives largely listed as inhibitors; AID 504834; note: potency is the fitted concentration of half-maximal effect
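Erythrocytes infected with luciferase-expressing P. falciparum were dispensed at 2% hematocrit and 0.05% parasitemia (final), then incubated with compounds 96 hours at 37 C in 5% CO2. Luminescence after detection reagent addition reported growth.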
* = called active by the depositor; u = inconclusive; x = no result shown; + = active, no number; ! = repeats disagree; [ ] = another dose, or the depositor's remark. Hits are enriched below; roughly 13% of the tested compounds scored in any of these assays. Unless noted, calls come from the whole dose curve; as a rule, active = well fitted inhibition curve with a large enough effect; inconclusive = small, poorly fitted or top-dose-only effect, or another doubt; inactive = no such curve, though single readings can be large or run the other way. % is set by controls: 0 for no effect and ±100 for the full control effect.

SMILES	HCV inh	HCMV inh	Pf growth 48h	Pf growth 96h
Cc1cccc(N2C(=O)N3[C@@H]4c5ccccc5OC[C@@H]4[C@@H](c4ccccc4)[C@]3(C)C2=O)c1	-10%	x	u	12µM*
C(=N\Nc1nc2ccccc2[nH]1)/c1ccc2ncccc2c1	u	-22	0.15µM*	u
Cc1ccc(C(=O)OCC(=O)NCc2ccccc2)cc1S(=O)(=O)N1CCCCC1	-5%	-20	u	u
O=C(NCCN1CCCCC1)c1ccc(Cn2c(SCc3ccccc3)nc3cccnc32)cc1	x	-12	x	x
CCS(=O)(=O)c1ncc(Cl)c(C(=O)N(Cc2ccccc2)c2ccc(OC)cc2)n1	x	-99*	x	x
CCCc1nnc(NC(=O)CCC(=O)N2CCN(Cc3ccc(Cl)cc3)CC2)s1	u	-2	-24%	12µM*
COc1ccc(C2c3cc(OC)c(OC)cc3CC(=O)N2c2ccc(C)cc2)cc1 (centres undefined)	x	22	x	x
O=C(c1ccc2c(c1)OCO2)N1CCC2(CC1)Oc1ccc(Cl)cc1C(=O)C21CC(c2cccnc2)=NO1 (centres undefined)	37%[8.37 µM]	-16	12µM*	13µM*
COc1ccc(NC(=O)CSc2ncc(-c3ccc(Cl)cc3)[nH]2)cc1OC	x	-21	x	x
COC(=O)c1[nH]c2ccccc2c1NC(=O)C(C)N1CCN(C(=O)c2ccco2)CC1 (centres undefined)	12%	68	u	10µM*
O=C(NCc1cccnc1)c1cc(C2CCCN(C(=O)c3cccc(O)c3)C2)on1 (centres undefined)	x	-24	x	x
COc1ccc(/C=C/C(=O)N2CCN(c3ccccc3)CC2)cc1S(=O)(=O)N1CCOCC1	32µM*	u	-18%	u
Cc1ccc(CN2CCN(Cc3ccccn3)CC2CCO)cc1 (centres undefined)	1%	-17	16%	-4%
O=S(=O)(c1ccc(NC(=S)N2CCN(c3ccc(O)cc3)CC2)cc1)N1CCOCC1	u	-63*	u	-9%
CCOC(=O)c1nnn(CC(=O)N2N=C(c3ccccc3)CC2c2ccccc2)c1C(=O)OCC (centres undefined)	11%	18	12µM*	u
Cc1cc(/C=C\c2nc(O)c([N+](=O)[O-])c(=O)[nH]2)c(C)n1-c1ccccc1	-1%	-14	29%	-22%
O=[N+]([O-])c1cccc(/C=N/Nc2nc(N3CCCCC3)nc(N3CCCCC3)n2)c1	5.6µM*	-10	u	14%
CCc1ccc(NC(=O)CSc2nc3ccsc3c(=O)n2CCC(=O)O)cc1	15%	-8	12%	7.4µM*
Cc1ccc(Cl)cc1NC(=O)c1sc2nc(-c3ccccc3)cn2c1C	x	-63*	x	x
C=CCCc1ccc(C#N)c(SCc2c(C(=O)OCC)c3cc(OC(C)=O)c(Br)cc3n2C)n1	u	x	5.2µM*	0%
CCOC(=O)c1oc2ccc3c(c2c1C)C(=O)CC1(CCN(C(=O)OCC)CC1)O3	11%	-15	2.6µM*	16%
CCOc1ccccc1NC(=O)/C(C#N)=C/c1cccnc1	7%	29	-23%	13µM*
O=c1c2sccc2n(Cc2cc(=O)n3ccccc3n2)c(=O)n1-c1cc(F)ccc1F	x	2	x	x
CCCn1c(N2CCN(CC(=O)c3c(C)n(C)c4ccccc34)CC2)nc2c1c(=O)[nH]c(=O)n2C	-19%	7	0.083µM*	134%
CCCCc1nn2c(=O)cc(COC(=O)c3ccc(NC(=O)C4CCCCC4)cc3)nc2s1	x	106	x	x
SMILES	HCV inh	HCMV inh	Pf growth 48h	Pf growth 96h
O=C(NCc1ccco1)C(=O)NCc1ccccc1Cl	6%	13	21%	u
Cc1ccc(NC(=O)Cn2nc(C(=O)Nc3ccc(C)cc3)ccc2=O)cc1	2%	-32	-16%	13µM*
COc1cccc(NC(=O)/C(C#N)=C/c2c(C)n(Cc3ccc(Cl)cc3)c3ccccc23)c1	x	14	x	x
COc1ccc(C(=O)Nc2ccc(Cl)cc2C(=O)N2CCOCC2)cc1	7%	51	4%	u
Cc1ccccc1C(=O)NCCc1nnc(SCC(=O)Nc2nc(-c3ccccc3)cs2)n1C	-3%	32	-4%	13µM*
O=C(NCc1cccnc1)c1cccc(NS(=O)(=O)c2ccc(Br)cc2)c1	13µM*	-38	3%	23%
CCc1ccc(C(=O)CSc2nc(-c3ccccc3)nc3c2CCCC3)cc1	x	12	x	x
CC(Oc1ccc(Br)cc1)c1nc2c3ccccc3nc(=S)n2[nH]1 (centres undefined)	-2%	-29	1.5µM*	u
CC1CCN(S(=O)(=O)c2cn(CC(=O)N3CCN(c4cccc(C(F)(F)F)c4)CC3)cn2)CC1	11µM*	x	-1%	16%
COc1ccc(NS(=O)(=O)c2ccc3[nH]c(=O)ccc3c2)cc1OC	x	32	x	x
Cc1ccc(-c2cc(C#N)c(=O)n(Cc3c(Cl)cccc3Cl)c2)cc1	2%	-62*	u	u
CCOCc1cnc(C)nc1NCC(=O)c1c(C)[nH]c2cc(C)ccc12	-13%	-101*	0.83µM*	0.29µM*
O=C(NCCCN1CCCCC1)c1ccc2c(=O)n(CCc3ccccc3)c(=O)[nH]c2c1	6.3µM*	-2	33%	42%
COc1cccc(N2CCN(C(=O)CCc3nnc4ccc(N5CCOCC5)nn34)CC2)c1	13%	-5	-3%	12µM*
CC(C)c1ccc(N2C(=O)CC(Sc3ncn[nH]3)C2=O)cc1 (centres undefined)	15%	6	x	-4%
Cc1ccccc1-n1ccnc1SCC(=O)Nc1cccc(S(=O)(=O)NC2=NCCC2)c1	-1%	-61*	x	x
Nc1ccccc1S(=O)(=O)NCCCCc1ccccc1	-5%	-100*	34%	3%
O=c1[nH]c(C2CCN(S(=O)(=O)c3ccc(C(F)(F)F)cc3)CC2)nc2c1nnn2Cc1ccc(F)cc1	-20%	-1	12µM*	38%
Cc1cccc(NC(=O)c2ccc(OCc3c(C)noc3C)cc2)c1	u	-21	-21%	u
CCc1nc2ccccc2c(C(=O)O)c1C	u	25	6%	x
CC(=Nc1ccccc1)C1=C(O)C(Cc2ccccc2)NC1=O (centres undefined)	21%	-76*	x	x
CCOc1ccc(C2c3[nH]c4ccccc4c3CCN2C(=O)Cc2cccc(OCC)c2OCC)cc1 (centres undefined)	x	16	x	x
O=C(CSc1nc2ccccc2c(=O)n1-c1ccccc1F)Nc1ccc2c(c1)CCC2	u	-67*	u	u
O=C(Nc1ccccc1O)c1ccc(Cl)cc1	-17%	190	5.9µM*	u
Cc1ccc(/C=C/C(=O)N2CCN(S(=O)(=O)/C=C/c3ccccc3)CC2)o1	8%	55	3%	5.9µM*
SMILES	HCV inh	HCMV inh	Pf growth 48h	Pf growth 96h
COc1ccc(-c2cc(C(F)(F)F)nc(-n3nc(C(F)(F)F)cc3C)n2)cc1	x	-22	x	x
Cc1ccc2c(c1)NC(=O)C(CC(=O)Nc1cc(Cl)ccc1C)O2 (centres undefined)	x	-8	x	x
CCOc1ccc(NC(=O)CSc2nc3ccsc3c(=O)n2CCC(=O)O)cc1	17%	u	22%	42%
Fc1ccc(-c2csc(=S)[nH]2)cc1	-2%	-7	33%[5.75 µM]	-1%
N=c1c(S(=O)(=O)c2ccc(Cl)cc2)cc2c(=O)n3ccccc3nc2n1CCN1CCOCC1	13µM*	-25	u	-25%
CCOC(=O)C1(Cc2ccccc2C)CCCN(Cc2ccc(NC(C)=O)cc2)C1 (centres undefined)	1%	0	5.2µM*	u
